# Measured values published in PubChem BioAssay AID1259240 (Keith Lab, Institute of Cancer Science, University of …, 2017).
# A number with no mark means an inactive call. Activity calls are given as the source filed them. Cut-off read from the data, not from the text of the source: active = fold change mostly below about -2 (no sharp cut-off); inactive = mostly above about -1.8.
# Assay: modulation of TERT promoter-driven luciferase – cell-based, luciferase reporter, human, primary screen (AID 1259240)
# Details: A2780 TERT promoter luciferase reporter, 16 h; at 20 µM, fold versus average of vehicle-only wells
SMILES,fold change,outcome
Cc1[nH]nc2c1C(c1ccccc1F)NC2=O (centres undefined),-1.71,–
COc1ccc(S(=O)(=O)NC(C)(C)C)cc1-c1nnc2c3ccccc3c(C)nn12,-1.62,–
Fc1ccc(OCc2nc(-c3ccc(-n4cccc4)cc3)no2)cc1,-1.22,–
O=C(NCC1(c2ccccc2)CCCC1)c1ccc2c(=O)n3c(nc2c1)CCCCC3,-1.33,–
CC(C)OCCCNC(=O)Cc1ccc(NC2=NC3CS(=O)(=O)CC3S2)cc1 (centres undefined),-1.17,–
CCOP(=O)(OCC)C(Nc1ccccn1)c1ccc(F)cc1 (centres undefined),-1.13,–
COc1ccc(S(=O)(=O)n2cnc3ccccc32)c(C)c1,-1.08,–
COC(=O)C1Cc2cc(OC)c(OC)cc2C(Cc2ccc(OC)c(OC)c2)=N1 (centres undefined),-1.78,–
CCOC(=O)N1CCN(c2c(NCC3CCCO3)c(=O)c2=O)CC1 (centres undefined),1.16,–
OCCn1c(-c2ccc(Br)cc2)cn2c3ccccc3nc12,-1.06,–
O=C(c1cncc(Br)c1)N1CCN(c2ccc(N3CCOCC3)nn2)CC1,1.24,–
COc1ccc2cc3c(N)nn(C(=O)CN4CCOCC4)c3nc2c1,-1.27,–
COCCNC(=O)CCSc1nc(-c2ccc3c(c2)OCO3)cc(C(F)(F)F)n1,-1.36,–
CC(C)(C)NC(=O)Cn1c(=O)oc2ccc(Cl)cc21,-3.03 (active),–
CCC(Sc1nnc(-c2c[nH]c3ccccc23)n1CCOC)C(=O)OC (centres undefined),–,inactive
CCc1ccc2[nH]cc(S(=O)(=O)c3ccc(F)cc3)c(=O)c2c1,-1.48,–
c1ccc2nc3c(nc2c1)Nn1cnnc1S3,-1.42,–
CCCc1nnc2n1Nc1nc3ccccc3nc1S2,1.62,–
CCS(=O)(=O)Nc1ccc(C2=NN(S(C)(=O)=O)C(c3ccco3)C2)cc1 (centres undefined),-1.18,–
CCCCC1=NN(C(=O)C(=O)Nc2ccc(Br)cc2)C(O)(C(F)(F)F)C1 (centres undefined),1.01,–
CN(C)C(=O)Nc1ccc2snnc2c1,1.12,–
O=C(CC1(O)C(=O)Nc2ccc(Br)cc21)c1cccs1 (centres undefined),-6.1 (active),–
CCN1CCN(C(=O)CN2C(=O)COc3ccc(S(=O)(=O)N4CCC(C)CC4)cc32)CC1,1.16,–
CCSc1nc2ccccc2n1S(=O)(=O)c1ccccc1,-2.48 (active),–

SMILES,fold change,outcome
Cc1ccc(-c2nc3ccccc3n3cc4c(=O)n(C)c(=O)n(C)c4c23)cc1,-1.32,–
CCOc1ccc(/C=c2\sc3nc(=O)c(Cc4ccc(Cl)cc4)nn3c2=O)cc1OC,1.07,–
COc1ccc(-c2cc(C(F)(F)F)nc(SCCC(=O)N3CCN4CCCC4C3)n2)cc1 (centres undefined),-1.73,–
CC1=C(C(N)=O)C(c2ccc(Br)cc2)n2nc(CCCO)nc2N1 (centres undefined),–,inactive
COc1ccccc1CNc1nc2ccccc2n2nnnc12,-3.71 (active),–
CC(=O)C(Sc1nc(C)nc2c1c(=O)n(C)c(=O)n2C)C(C)=O,1.87,–
O=c1oc2cc(O)ccc2cc1S(=O)(=O)c1ccccc1,-1.16,–
CC(=O)NC1=NN(C(C)=O)C2(S1)C(=O)N(C)c1ccccc12 (centres undefined),-1.23,–
COc1cccc2cc(S(=O)(=O)c3ccccc3)c(=O)oc12,1.83,–
CCCCN(C)C(=O)Cn1c(=O)oc2cc(S(=O)(=O)N3CC(C)CC(C)C3)ccc21 (centres undefined),1.08,–
Cn1c2ccccc2c2cnn(CC(=O)N3CCN(c4ccccn4)CC3)c(=O)c21,-1.1,–
CCOC(=O)CSc1nnc(-c2c[nH]c3ccccc23)n1C,–,inactive
COc1ccc(-c2csc3nc(-c4ccccc4F)oc(=O)c23)cc1OC,-1.03,–
COc1ccccc1-c1nc2s/c(=C3\C(=O)N(CC(=O)O)c4ccccc43)c(=O)n2n1,1.16,–
O=C1c2cccnc2C(=O)N1CNc1ccc(Cl)cc1,1.07,–
Brc1c(C[n+]2ccccc2)nc2ccccn12,-1.91,–
O=C(CSc1nnc2c(n1)[nH]c1ccccc12)c1ccc(Br)cc1,1.22,–
CC1(C)CC(=O)c2sc(NC(=O)C(C)(C)C)nc2C1,1.32,–
CCNc1nc(NCC)nc(OCCNS(=O)(=O)c2ccccc2)n1,-1.79,–
CCn1ncc(CNC(=O)c2cnn3c(C(F)F)cc(-c4ccc(C)cc4)nc23)c1C,1.02,–
c1ccc2c(c1)OCC(CNc1nnc(Cc3ccncc3)c3ccccc13)O2 (centres undefined),-1.37,–
c1ccc(N2CCN(c3nc4ccccc4n4cnnc34)CC2)cc1,1.17,–
CCOC(=O)/C(=N\OC)c1cn2cc(Br)ccc2n1,1.2,–
CCOC(=O)C1CCN(c2c(N(C)C3CCCCC3)c(=O)c2=O)CC1,1.32,–

SMILES,fold change,outcome
O=c1cc(-c2cc(Br)cc3c2OCOC3)oc2ccccc12,-1.26,–
c1ccc(CNc2nc3ccccc3n3cnnc23)nc1,1.11,–
CCCC1=NN(C(=O)CSCc2ccccc2Cl)C(O)(C(F)(F)F)C1 (centres undefined),-2.03 (active),–
COCCn1c(C)cc(C(=O)CSc2nnc3c(C)cc4ccccc4n23)c1C,1.96,–
Nc1nc(SCC(=O)c2ccc(O)cc2O)n[nH]1,-1.59,–
CCCCCn1c(=O)[nH]c2c(c1=O)CCC2,-1.18,–
COc1cccc(/C=c2\sc3nc(=O)c(Cc4ccc(Cl)cc4)nn3c2=O)c1OC,-1.08,–
Cc1cc(C)cc(N2CN=c3s/c(=C4\C(=O)Nc5ccccc54)c(=O)n3C2)c1,-1.15,–
CCNc1nc2c(c(=O)n(C)c(=O)n2C)n1Cc1ccc(Cl)cc1,1.15,–
Cc1nc2ncccn2c1-c1csc(Nc2ccc(Cl)cc2)n1,-2.31 (active),–
CC1=NN(c2nc3ccccc3nc2-n2nc(C)cc2C)C(=O)C1,-1.08,–
CCCNc1c(NC2CCN(C(=O)OCC)CC2)c(=O)c1=O,-1.23,–
CC(=O)c1cccc(NC(=O)Nc2ccc3snnc3c2)c1,-1.05,–
CCOC(=O)N1CCN(c2c(NC3CCCC(C)C3C)c(=O)c2=O)CC1 (centres undefined),1.1,–
O=c1cc(CSc2nnnn2-c2ccccc2)nc2nc[nH]n12,-2.26 (active),–
CCOC(=O)c1nn(-c2ccc(C)cc2)c(=O)c2c(NC(=O)c3ccc(C)c([N+](=O)[O-])c3)scc12,1.24,–
N#Cc1cn(CC(=O)NCCc2c[nH]c3ccccc23)c2ccccc12,-1.14,–
COc1ccc(-n2c(-c3ccco3)nc3c(cnn3-c3ccc(Cl)cc3)c2=O)cc1,-1.39,–
O=C(NCCc1c[nH]c2ccccc12)C1CCN(c2ccc(N3CCOCC3)nn2)CC1,-1.29,–
OC(c1ccccc1)c1nn(CN2CCOCC2)c(=S)n1-c1ccccc1 (centres undefined),-3.71 (active),–
C=CCNC(=O)c1onc(C)c1Cl,1.22,–
CCOC(=O)C1=C(CS(=O)(=O)c2ccc(F)cc2)NC(=O)NC1c1cc(OC)ccc1OC (centres undefined),1.65,–
COc1cc(-c2nc3sccn3c2Nc2ccc(OC)c(OC)c2)ccc1O,-1.31,–
CCOC(=O)N1CCN(c2c(N(CC)CCN(C)C)c(=O)c2=O)CC1,-1.33,–

SMILES,fold change,outcome
Cc1ccc2c(C)nc(NC3=NCN(C4CCCC4)CN3)nc2c1,-2,–
COCC(=O)N1N=C(c2ccc(NS(C)(=O)=O)cc2)CC1c1ccccc1 (centres undefined),1.13,–
CCOC(=O)c1nn(-c2ccc(F)cc2)c(=O)c2c(NC(=O)CCCl)scc12,-3.04 (active),–
CCOc1ccc2nc(NC(=O)CN(C)S(=O)(=O)c3cnc[nH]3)sc2c1,1.35,–
COc1cc2c(cc1OC)C(c1ccc(C)c(Br)c1)CC(=O)N2 (centres undefined),-1.04,–
N#Cc1ccc(Cn2c(=O)n(Cc3ccccc3Cl)c(=O)c3cccnc32)cc1,-1.11,–
Cc1ccc(CN2C(=O)/C(=C/c3c(NCCO)nc4ccc(C)cn4c3=O)SC2=S)cc1,-1.97,–
COc1ccc(/C=C/c2nc3scc(-c4cccs4)c3c(=O)o2)cc1,-1.6,–
OCCOCCn1c(-c2ccccc2)nc(=S)c2c1CCCC2,-1.03,–
O=S(=O)(Nc1cccc(C(F)(F)F)c1)c1cccc2cccnc12,-1.42,–
Cc1ccc(Cl)cc1N1C(=O)Nc2ccccc2N1O,-1.07,–
Nc1nc(SCC(=O)NCCCN2CCOCC2)nc2sc3c(c12)CCC3,-1.53,–
C=CCOc1ccc(-c2nc3s/c(=C\c4ccc(OC(C)=O)c(OC)c4)c(=O)n3n2)cc1,1.33,–
COc1ccccc1C(=O)[C@H]1C(=O)N[C@@]2(C)C[C@@H]1c1cccc(OC)c1O2,-1.16,–
Nc1cc(-c2ccccc2)nn1S(=O)(=O)c1cccc([N+](=O)[O-])c1,1.1,–
Cc1cc(C)cc(N(CC(=O)NCc2cccs2)S(=O)(=O)c2c(C)[nH]c(=O)[nH]c2=O)c1,-2.11 (active),–
O=S(=O)(NCc1ccc2c(c1)OCO2)c1cccc2cccnc12,-1.35,–
CCc1nc(C)cn1S(=O)(=O)c1cc(C)c(OC)cc1C,-1.15,–
CCOC(=O)c1c(C)n(C)c2ccc(OCC(O)Cn3nc(C)cc3C)cc12 (centres undefined),-2.1 (active),–
O=C1C2ON(c3ccccc3)C(c3ccncc3)C2C(=O)N1c1ccc(N2CCOCC2)cc1 (centres undefined),-1.7,–
N#Cc1ccccc1Cn1c(=O)n(-c2ccc(CC(=O)NCc3ccco3)cc2)c(=O)c2sccc21,-1.2,–
CSc1ccc(/C=c2\sc3nc(-c4ccco4)nn3c2=O)cc1,-1.12,–
